ERG-DNA inh: ERG Ets/DNA interaction inhibition. P11308. 0.028% of 370,000 active. AID 624246. Potency, µM (titrated, usually from 76.9 µM), inactives show top-dose FP activity, negative = inhibition, actives largely listed as inhibitors. fluorescence polarization, His-ERG Ets domain / labelled DNA; active = well fitted inhibition curve with a large enough effect in the polarisation, with a control signal flat; inconclusive = small, poorly fitted or top-dose-only effect, or effect the other way, or a change in a side signal; inactive = no such curve, though single readings can be large or run the other way; the % refers to the polarisation;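 also: polarization taken with two DNA probes labelled with fluorescein and Texas red; potency is read from the fitted curve at half-maximal effect; % of control where 0% means no effect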
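His-tagged ERG Ets domain (1 uM in the protein solution; 300mM KCl, 50mM Tris-HCl, 1mM EDTA, 1mM DTT, pH 7.5) received compound, then a probe mix of 5 nM fluorescein-DNA and 100nM Texas-615-DNA. Fluorescence polarization was read for both dyes.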
D1 agonist: agonists of human D1 dopamine receptor; activation, % at 2 µM; HEK293 T-REx D1 cells, calcium flux, agonist mode; P21728; 1% of 360,000 active; in the data active = activation above about 30%; also: 0% is about no effect
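Tetracycline-induced HEK293 TREx D1 cells, force-coupled to calcium signalling, were dye-loaded with a no-wash calcium kit. Compound was pin-added after a 10 s baseline. Fluorescence was read kinetically at 1 cycle/s for 180 s, with calcium rises flagged as agonism.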
D1 antagonist: human D1 dopamine receptor antagonism; P21728; HEK293 TREx D1 cells, calcium flux, dopamine EC80; active compounds read low; activity change, negative = inhibition, % at 10 µM; 3.2% of 360,000 active; AID 504652; in the data active = activity change below about -30%; also: % is scaled to controls: 0 for no effect and ±100 for the full control effect
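Calcium flux readout: force-coupled, inducible Hek293 Trex D1 line, cells induced overnight at 30 C with tetracycline, dye-loaded 30–90 min at RT. Antagonism scored against EC80 dopamine challenge given 180 s after compound.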
DRD3 agonist: activates the human D3 dopamine receptor | AID 652048 | P35462 | 0.58% of 410,000 active | max activation, % | D3R DiscoveRx beta-arrestin cells, luminescence, 90 min; in the data active = max activation above about 30%; also: 0% is about no effect
Target sequence (P35462 whole entry, looked up): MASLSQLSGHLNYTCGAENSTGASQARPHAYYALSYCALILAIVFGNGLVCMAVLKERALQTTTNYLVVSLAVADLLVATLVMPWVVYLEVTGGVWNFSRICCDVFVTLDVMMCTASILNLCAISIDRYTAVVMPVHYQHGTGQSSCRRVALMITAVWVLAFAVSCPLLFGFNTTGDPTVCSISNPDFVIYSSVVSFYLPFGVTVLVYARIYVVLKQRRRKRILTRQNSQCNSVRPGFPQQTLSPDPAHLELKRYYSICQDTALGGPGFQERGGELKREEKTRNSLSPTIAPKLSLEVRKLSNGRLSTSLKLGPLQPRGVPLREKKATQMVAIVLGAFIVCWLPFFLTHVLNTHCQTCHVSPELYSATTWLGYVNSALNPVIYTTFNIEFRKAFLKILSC
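Agonist mode: compounds and dopamine controls were applied to plated cells for 90 min at 37 degrees C after an overnight attachment at 1500 cells/well. Luminescent read-out followed 30 - 60 minutes at room temperature with DiscoveRx detection reagent.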
D1 potentiator: enhances dopamine response at the human D1 receptor; HEK293 TREx D1 cells, calcium flux, dopamine EC20 potentiation; potentiation, % at 10 µM; 0.036% of 360,000 active; AID 504651; in the data active = potentiation above about 30%; also: 0% is about no effect
D3 antag: antagonists of human D3 dopamine receptor; P35462; D3R cells, DiscoveRx beta-arrestin luminescence, antagonist mode; active compounds read low; max response, negative = inhibition, %; 2.5% of 360,000 active; in the data active = max response below about -50%; inconclusive = no clear call, values can overlap the other calls; also: % is scaled to controls: 0 for no effect and ±100 for the full control effect
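Cells plated overnight at 1500 cells/well, then exposed to library compounds with dopamine controls for 90 minutes at 37 degrees C. DiscoveRx reagent added for 30–60 minutes at room temperature; luminescence read, quantitative HTS format.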
Numbers without * were called inactive; ? = inconclusive; / = no result given. Only some compounds are listed: those with a hit (about 6.1% of all), similar ones and a draw of the others.

SMILES	ERG-DNA inh	D1 agonist	D1 antagonist	DRD3 agonist	D1 potentiator	D3 antag
COc1ccccc1NC(=O)COC(=O)Cn1c(C)csc1=O	/	/	/	-12	/	0
O=C(Cc1cccs1)N(Cc1cccs1)C1(C(=O)NC2CCCC2)CCCCC1	-8%	4	1	-3	3	20
O=C(Nc1c2c(nn1-c1ccccc1)CS(=O)(=O)C2)c1ccc2c(c1)OCO2	1%	3	-8	8	-2	5
Cc1[nH]nc2c1C(c1ccco1)C(C#N)=C(N)O2 (stereo not drawn)	1%	-1	-8	-2	-4	13
CCNC(=O)C1(C)CCCN(Cc2csc3ccccc23)C1 (stereo not drawn)	/	/	/	-2	/	21
CCCCC(=O)OCC(=O)Nc1cccc(S(=O)(=O)NC2=NCCCCC2)c1	20%	2	-32*	1	-5	-10
COc1ccc(S(=O)(=O)N(CCCN2CCOCC2)Cc2ccc(OC)c(OC)c2)cc1	-2%	0	-21	-32	1	-69*
Nc1nonc1-n1nnc(C(=O)N/N=C/c2cccs2)c1-c1ccc2c(c1)OCO2	4%	102*	25	-8	5	-6
Cc1ccc(S(=O)(=O)/N=C2\C=C(NS(=O)(=O)c3ccccc3)C(=O)c3ccccc32)cc1	-3%	/	/	-6	/	-28
COc1ccc2[nH]c3c(N4CCc5ccccc5C4)ncnc3c2c1	2%	8	-32*	4	-7	0
COc1cccc(C2C(C(=O)Nc3nc4ccccc4s3)=C(C)NC3=C2C(=O)CC(C)(C)C3)c1OC (stereo not drawn)	-6%	5	1	2	-3	88
CCN(CC)c1ccc(/C=N/n2c(-c3ccccc3Br)n[nH]c2=S)cc1	9%	3	27	-34	-3	-71*
CCOC(=O)C1=C(COC(=O)c2cc(OC)c(OC)c(OC)c2)NC(=O)NC1C (stereo not drawn)	0%	2	-12	8	-1	7
O=C(Nc1cccc(NC(=O)c2ccc(Cl)cc2)n1)c1ccc(Cl)cc1	-10%	6	-33*	1	-4	13
COc1ccc(C(=O)NC2CC3CCCC(C2)N3CC(C)C)cc1 (stereo not drawn)	-1%	4	5	-6	-12	2
COc1ccc(NC(=O)c2ccc3c(c2)CCN3S(C)(=O)=O)cc1	/	/	/	5	/	-2
O=C1CCN(S(=O)(=O)c2ccc(Br)cc2)CCN1	?	3	4	-11	4	-9
Cc1ccccc1C1c2[nH]c3ccccc3c2C[C@H]2C(=O)N(C3CCN(Cc4ccccc4)CC3)CC(=O)N12 (stereo partly drawn)	/	5	6	/	-3	/
Cc1ccc(S(=O)(=O)Nc2nc3ccccc3nc2Nc2cccc(S(=O)(=O)N3CCCC3)c2)cc1	53%	7	-39*	32*	-8	46
CCN(CC)CCNC(=O)c1ccc(NC(=O)c2ccc(S(=O)(=O)N3CCCCCC3)cc2)cc1	5%	1	-57*	-26	-17	-10
N#Cc1sc2nc(-c3cccs3)cc(-c3ccc(Cl)cc3)c2c1N	-10%	5	-32*	-8	-8	32
CC(=O)c1cccc(NC(=O)c2ccc(OC3CSC3)cc2)c1	2%	6	-15	5	-3	0
COc1ccc(C(NC(=O)C2CCN(CCc3ccccc3)CC2)c2ccccn2)cc1 (stereo not drawn)	/	/	/	-18	/	-75*
O=C(Nc1cccc(O)c1)c1ccc(S(=O)(=O)N2CCCCCC2)cc1	-6%	0	-8	-2	0	-13
CCOC(=O)C1CCN(C(=O)c2cccnc2Oc2ccccc2)CC1	11%	3	-8	-12	-9	-8

Screens as filed in PubChem BioAssay.
